RORg inh = qHTS for inhibitors of ROR gamma transcriptional activity. actives 5.4% (n = 310,000). Nuclear receptor ROR-gamma (Mus musculus), P51450. Drosophila S2 Gal4-RORgamma UAS-luciferase reporter, 20 h. Potency, µM (series often up to 53.6 µM), without a hit: top-dose activity change, negative = inhibition, actives largely listed as inhibitors; note: % is set by controls: 0 for no effect and ±100 for the full control effect; nearly all actives have a fitted effect of over 60% in size
Target sequence (P51450 whole entry, looked up, the tested form may be a part): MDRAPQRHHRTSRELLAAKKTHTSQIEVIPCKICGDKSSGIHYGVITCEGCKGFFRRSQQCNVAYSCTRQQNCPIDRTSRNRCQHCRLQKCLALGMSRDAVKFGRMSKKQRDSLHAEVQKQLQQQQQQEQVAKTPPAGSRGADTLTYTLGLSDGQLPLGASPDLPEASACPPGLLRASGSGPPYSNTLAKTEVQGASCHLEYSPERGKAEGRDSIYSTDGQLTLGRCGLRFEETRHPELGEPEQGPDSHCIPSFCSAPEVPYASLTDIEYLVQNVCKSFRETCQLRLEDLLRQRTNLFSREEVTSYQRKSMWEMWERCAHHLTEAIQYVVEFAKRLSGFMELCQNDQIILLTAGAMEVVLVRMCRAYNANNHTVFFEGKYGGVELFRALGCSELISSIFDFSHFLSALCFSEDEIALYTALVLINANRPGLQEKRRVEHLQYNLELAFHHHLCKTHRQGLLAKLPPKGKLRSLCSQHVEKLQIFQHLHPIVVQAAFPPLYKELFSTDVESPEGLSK
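In this cell-based reporter format, copper sulfate (700 uM final) drives Gal4–ROR gamma fusion expression from a metallothionein promoter in Drosophila Schneider cells; compounds preincubated 1 hr, reporter read after 20 hr at ambient temperature.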
MCF10A rerep = A quantitative high throughput screen for small molecules that induce DNA re-replication in MCF 10a normal breast cells. MCF 10A DNA re-replication, Hoechst nuclear intensity, 48 h. Potency, µM (top dose mostly 46.1 µM), for inactives: top-dose activity, positive = re-replication, actives largely listed as activators. actives 2.9% (n = 350,000); note: % of control where 0% means no effect; nearly all actives have a fitted effect of over 50% in size
SW480 rerep = A quantitative high throughput screen for small molecules that induce DNA re-replication in SW480 colon adenocarcinoma cells | SW480 DNA re-replication, Hoechst DNA content imaging, 48 h | Potency, µM (series often up to 46.1 µM), inactives show at the top dose re-replication activation, actives largely listed as activators | actives 1.8% (n = 340,000) | AID 624297, 2012; note: % of control where 0% means no effect; nearly all actives have a fitted effect of over 55% in size
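250 cells/well; 23 nL cpd via pin tool; 48 hr, 37 C, 5% CO2; Hoechst 40 min; imager read of total nuclear intensity, ex 405/em 500-530 nm.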
KB-3-1 cytotox = qHTS assay for MDR1-selective chemotherapeutics: Primary screen using the parental adenocarcinoma cell KB-3-1; KB-3-1 viability, CellTiter-Glo ATP luminescence, 72 h; Potency, µM (series often up to 46.1 µM), hits mostly cytotoxic; actives 1.4% (n = 400,000); AID 1347075, 2019; note: % is set by controls: 0 for no effect and ±100 for the full control effect; nearly all actives have a fitted effect of over 60% in size
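KB-3-1 cells, DMEM (no phenol red) + 10% FBS; compound by pin transfer, 72 h, 37 °C. Readout: CellTiter-Glo luminescence after 10 min. Data normalized, curve-fitted.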
VP16 counter = VP16 counterscreen qHTS for inhibitors of ROR gamma transcriptional activity | Drosophila S2 Gal4-VP16 UAS-luciferase, luminescence, 20 h | Potency, µM (titrated, usually from 53.6 µM), for inactives: at the top dose activity, negative = inhibition, most hits filed as inhibitors | actives 3.5% (n = 310,000);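 note: Gal4-VP16 expression switched on by copper sulfate through the metallothionein promoter; % is set by controls: 0 for no effect and ±100 for the full control effect; nearly all actives have a fitted effect of over 50% in size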
KB-V1 MDR tox = qHTS assay for MDR1-selective chemotherapeutics: Primary screen using the drug-selected MDR subline cells KB-V1 | KB-V1 MDR cells viability, CellTiter-Glo, 72 h | Potency, µM (highest dose often 46.1 µM), hits mostly cytotoxic | actives 3.4% (n = 400,000); note: % is set by controls: 0 for no effect and ±100 for the full control effect; nearly all actives have a fitted effect of over 60% in size
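KB-V1 cells (P-gp-expressing MDR subline of KB-3-1) in phenol-red-free DMEM with 10% FBS were exposed to library compounds over a concentration series for 72 h at 37 degrees C. Viability read by CellTiter-Glo luminescence; concentration-effect curves fitted after normalization.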
Numbers without * were called inactive; i = inactive; ? = inconclusive; . = no result given; ! = not active in a repeat; [ ] = remark or other dose. Most compounds without a hit are left out; they make up all but 10% or so of the library. Calls come from the whole dose curve; as a rule, active = well fitted curve in the direction sought with a large enough effect; inconclusive = small, poorly fitted or top-dose-only effect, or another doubt; inactive = no such curve, though single readings can be large; an effect the other way counts as inactive or inconclusive. Potency is the fitted concentration of half-maximal effect.

SMILES	RORg inh	MCF10A rerep	SW480 rerep	KB-3-1 cytotox	VP16 counter	KB-V1 MDR tox
CNC(=S)Nc1ccc(OCc2ccccc2)cc1	3.98µM*	-4.5%	-23.3%	i	?	?
O=C1C(F)=CC(COC(c2ccccc2)(c2ccccc2)c2ccccc2)OC1n1cc(F)c(=O)[nH]c1=O (stereo not given)	.	2.59µM*	7.31µM*	?	.	?
CCOC(=O)N1CCN(CC(=O)Nc2nc3ccccc3s2)CC1	0.7%[1.91 µM]	7.9%	1.4%	i	-8.4%	11.6µM*
CCOC(=O)c1[nH]c2ccc(OC)cc2c1NC(=S)N1CCN(c2ccccc2OC)CC1	?	?	?	8.2µM*	5.0%	?
Cc1ccccc1NC(=O)c1ccc2nc(Cc3ccccc3)oc2c1	.	.	.	i	.	i
C=CCn1c(SCC(=O)Nc2cccc(S(N)(=O)=O)c2)nc2sc(C)c(C)c2c1=O	.	14.9%	-5.4%	i	.	23.1µM*
N#C/C(=C\c1ccc(-c2cccc(Cl)c2)o1)C(=O)Nc1cccc2cccnc12	3.4%	?	1.9%	i	3.2%	i
COc1ccc(-c2cn3cc(C)ccc3n2)cc1OC	11.2µM*	0.2%	-5.6%	i	?	6.51µM*
CC1CCC2C(=O)OC(CN3C(=O)c4ccccc4C3=O)CN2C1c1ccc(Br)cc1 (stereo not given)	-3.8%[10 µM]	.	.	.	1.0%[10 µM]	.
CN=C1c2cc3cc(OC)ccc3n2CCN1Cc1ccccc1	-4.6%	20.6µM*	11.2µM*	8.2µM*	-4.2%	16.4µM*
COc1cc(OC)cc(-c2nc3nc(C)c(CCC(=O)Nc4ccc(C)c(C)c4)c(C)n3n2)c1	.	.	.	i	.	i
COCCNC(=S)N=Nc1c(O)[nH]c2ccc([N+](=O)[O-])cc12	0.562µM*	-2.3%	?	i	-18.3%	i
COc1cccc(NC(=O)c2sc3nc(C)c(C(=O)Nc4ccc(C)cc4C)c(-c4ccco4)c3c2N)c1	.	.	.	i	.	i
CCOC(=O)N/N=C1/C[C@@H](O)[C@@H](O)[C@@H]2[C@@H]3C(=O)N(Cc4ccc5c(c4)OCO5)C(=O)[C@H]3CC[C@H]12	-7.6%[10 µM]	.	.	.	0.6%[10 µM]	.
CNCc1ccccc1Sc1cccc2ccccc12	?	?	?	?	?	14.6µM*
O=C(Nc1nc2ccccc2c2nc3ccccc3n12)c1ccc(F)cc1	2.8%	-2.7%	-12.1%	.	-5.4%	.
CSc1nc2cc(S(=O)(=O)N3CCCCC3)ccc2s1	14.6%	7.2%	10.1%	?	3.2%	14.6µM*
O=C(CSc1nnc(-c2cccnc2)s1)Nc1ccnc2ccccc12	-9.7%	1.3%	-9.4%	2.31µM*	?	1.64µM*
CCOc1cc(C(=O)CSc2nnc(CNc3ccc(Cl)cc3)o2)ccc1NC(=O)CC	?	?	10.8%	?	-0.6%	20.6µM*
CC(C)C(=O)NC(c1ccc([N+](=O)[O-])cc1)c1c(O)ccc2ccccc12 (stereo not given)	?	?	14.8%	i	12.6µM*	?
COCC(=O)OC1CCn2c1nc1c2C(=O)C(C)=C(NC(C)=O)C1=O (stereo not given)	.	9.2µM*	1.46µM*	?	.	i
Cc1ccc(NC(=S)c2nc3ccccc3s2)cc1	1µM*	-1.7%	1.5%	i	2µM*	i
CCOC(=O)N1CCC(Nc2cc(C)nc3c(-c4ccccc4OC)c(C)nn23)CC1	?	0.9%	7.4%	i	-1.0%	i
CCCC1CCc2c(sc(NC(=O)OCC)c2C#N)C1 (stereo not given)	-25.5%	?	10.3µM*	?	-11.6%	5.8µM*
COc1ccc(-c2csc3ncnc(N4CCN(c5ccccc5Cl)CC4)c23)cc1	-26.1%	18.4µM*	?	?	-1.3%	?
SMILES	RORg inh	MCF10A rerep	SW480 rerep	KB-3-1 cytotox	VP16 counter	KB-V1 MDR tox
CC(C)(C)n1ncc2c(=O)n(CC(=O)Nc3ccccc3)cnc21	?	-5.9%	-7.5%	i	9.8%	i
CCC(=O)Nc1cc2nn(-c3ccc(C)cc3)nc2cc1C	-28.3%	0.3%	-9.7%	i	-20.6%	i
Cc1ccc(-c2nnc(NC(=O)Nc3ccc4ccccc4c3)s2)cc1	.	.	.	i	.	?
O=C(NCCc1ccccc1)c1cc2sccc2n1Cc1ccc(F)cc1	.	.	.	i	.	i
O=C(O)CC/C=C\CC[C@H]1[C@@H](N2CCCCC2)[C@@H](O)C[C@@H]1OCc1ccc(-c2ccccc2)cc1	8.4%	.	.	.	-4.4%	.
COc1nc(C#N)nc(N2CCCCC2)n1	.	.	.	?	.	i
CCCCN1C(=O)/C(=C/C=C2\Oc3ccccc3N2CC)SC1=S	-10.5%	2.4%	-4.5%	i	2.3%	i
CCC(C)NS(=O)(=O)c1ccc(S(=O)(=O)N2CCCC3(CCCCC3)C2)cc1 (stereo not given)	?	?	7.6%	5.8µM*	?	3.66µM*
Cc1cc(=O)n2c(sc3ccccc32)c1C#N	6.9%	?	23.1µM*	i	-6.0%	i
Cc1ccnc(N=Cc2nc(-c3ccccc3Br)oc2O)c1	16.5%	-0.7%	-192.1%	i	-6.9%	i
CCOc1cc(/C=N/Nc2nc(Nc3ccccc3)nc(N3CCCCC3)n2)ccc1OCC(=O)O	4.47µM*	17.4%	0.1%	i	?	i
Cc1cc(NC(=O)c2ccc(S(=O)(=O)N(C)C)cc2)no1	-16.4%	-4.0%	-4.8%	i	28.5%	i
O=C(NCCc1c[nH]c2ccccc12)c1ccccc1O	30.2%	.	.	.	-21.4%	.
CCCc1c(C(=O)Nc2ccc(F)cc2F)cnn1-c1ccccc1	?	2.2%	-2.3%	i	-5.6%	?
CCOc1cc(CNCCO)cc(Br)c1OCc1ccccc1Cl	18.2%	?	-5.6%[9.22 µM]	?	-17.9%	23.1µM*
CSc1ccccc1NC(=S)N/N=C/c1cccn1Cc1cccc(C)c1	0.891µM*	-0.3%	?	i	5.01µM*	i
CCCN(CCC)CCCNC(=S)Nc1ccc2nc(N3CCCC3)cc(C)c2c1	10.1%	?	?	i	-1.7%	i
